Reference: PubChem BioAssay AID1159580 (chemical genetic matrix, 2015)
The whole screen tested about 5,500 compounds, of which about 2,000 (36%) were called active. Roughly 18% stayed inconclusive and do not appear here. Rule as the data show it: active = normalized growth mostly below about 0.91 (no sharp cut-off); inconclusive = no clear call, values can overlap the other calls; inactive = mostly above about 0.92. This is one part of the list.

Test: chemical genetic growth profiling, strain panel (AID 1159580);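 also: tested at 20 µM; growth read once vehicle control cultures reached saturation at 30 °C; 1 = growth at the plate median or of vehicle wells; lower values mean less growth of the strain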
Conditions: S. cerevisiae deletion strains, growth OD

Measured: normalized growth

COC(=O)C[C@H]1C(C)(C)C2(Cl)O[C@@]34CC2C(=O)[C@]1(C)C3CC[C@]1(C)C4=CC(=O)O[C@H]1c1ccoc1 (stereo not given in full)
inactive: locus YAL013W, strain DEP1, hits give low values 1.01 | locus YBR021W, strain FUR4, hits give low values 0.995 | locus YBR229C, strain ROT2, hits give low values 1 | locus YCL029C, strain bik1, hits give low values 1.01 | locus YDL035C, strain GPR1, hits give low values 1.02 | locus YDL074C, strain BRE1, hits give low values 0.989 | locus YDL101C, strain DUN1, hits give low values 0.997 | locus YDL134C, strain PPH21, hits give low values 0.999 | locus YDL185W, strain tfp1, hits give low values 0.994 | locus YDL192W, strain arf1, hits give low values 0.99 | locus YDR101C, strain arx1, hits give low values 0.993 | locus YDR162C, strain NBP2, hits give low values 0.971 | locus YDR318W, strain mcm21, hits give low values 1 | locus YDR388W, hits give low values 0.993 | locus YDR502C, strain sam2, hits give low values 0.996 | locus YEL061C, strain CIN8, hits give low values 1 | locus YER110C, hits give low values 0.993 | locus YER155C, strain BEM2, hits give low values 1.01 | locus YER167W, strain BCK2, hits give low values 1.01 | locus YGL078C, strain dbp3, hits give low values 0.99 | locus YGL086W, strain mad1, hits give low values 0.989 | locus YGL248W, strain PDE1, hits give low values 1 | locus YGR078C, strain PAC10, hits give low values 0.991 | locus YGR135W, strain pre9, hits give low values 0.976 | locus YGR252W, strain gcn5, hits give low values 0.966 | locus YHR030C, strain SLT2, hits give low values 0.999 | locus YHR079C, strain IRE1 (second series), hits give low values 0.996 | locus YHR094C, strain hxt1, hits give low values 0.995 | locus YHR129C, strain ARP1, hits give low values 1 | locus YHR200W, strain rpn10, hits give low values 0.992 | locus YIL066C, strain RNR3, hits give low values 1.01 | locus YIL073C, strain SPO22, hits give low values 1 | locus YIL125W, strain kgd1, hits give low values 1 | locus YIR030C, strain dcg1, hits give low values 0.986 | locus YJL095W, strain BCK1, hits give low values 0.996 | locus YJL134W, strain LCB3, hits give low values 1.01 | locus YJL168C, strain set2, hits give low values 0.987 | locus YJL187C, strain SWE1 (second series), hits give low values 1 | locus YJR075W, strain HOC1, hits give low values 1.01 | locus YKL009W, strain mrt4, hits give low values 0.983 | locus YKL068W, hits give low values 1.01 | locus YKL085W, strain MDH1 (second series), hits give low values 0.996 | locus YKL085W, strain MDH1, hits give low values 0.996 | locus YKR001C, strain vps1, hits give low values 1 | locus YLR039C, strain RIC1, hits give low values 1.05 | locus YLR058C, strain SHM2, hits give low values 1 | locus YLR102C, strain apc9, hits give low values 1 | locus YLR268W, strain sec22, hits give low values 1 | locus YLR342W, strain FKS1 (second series), hits give low values 1.02 | locus YLR371W, strain rom2, hits give low values 0.996 | locus YLR418C, strain cdc73, hits give low values 0.96 | locus YML016C, strain PPZ1, hits give low values 1.01 | locus YML032C, strain rad52, hits give low values 0.995 | locus YML124C, strain tub3, hits give low values 0.992 | locus YMR078C, strain ctf18, hits give low values 1.01 | locus YMR223W, strain ubp8, hits give low values 0.979 | locus YMR307W, strain GAS1, hits give low values 0.957 | locus YNL067W, strain RPL9B, hits give low values 1 | locus YNL153C, strain GIM3, hits give low values 1 | locus YNL233W, strain BNI4, hits give low values 0.995 | locus YNL250W, strain rad50, hits give low values 0.995 | locus YNL271C, strain bni1, hits give low values 0.998 | locus YNL298W, strain CLA4, hits give low values 0.99 | locus YNL307C, strain MCK1, hits give low values 0.991 | locus YNR052C, strain pop2, hits give low values 0.998 | locus YOL006C, strain TOP1, hits give low values 1.02 | locus YOL012C, strain htz1 0.78 | locus YOL147C, strain pex11, hits give low values 0.99 | locus YOR061W, strain CKA2, hits give low values 1.01 | locus YOR069W, strain VPS5, hits give low values 1 | locus YOR136W, strain idh2, hits give low values 0.988 | locus YOR144C, strain elg1, hits give low values 0.995 | locus YOR184W, strain ser1, hits give low values 1.01 | locus YOR316C, strain cot1, hits give low values 0.988 | locus YPL241C, strain CIN2, hits give low values 1 | locus YPR119W, strain clb2, hits give low values 0.989 | locus YPR141C, strain kar3, hits give low values 0.997 | locus YPR163C, strain tif3, hits give low values 0.991 | locus YPR167C, strain met16, hits give low values 0.991 | strain wtn01, hits give low values 1.02
